Among the data in PubChem BioAssay are composite z-score values, retold here.

The target of this assay is Concanavalin-A (Canavalia ensiformis) (UniProt P02866). Nature of the assay: ConA small-molecule binders, primary screen, artefact control for SMM control protein annotation, biochemical, small-molecule microarray, Alexa647 label, 635 nm (AID 1127).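 Note: z combines 667 nm emission intensity with signal-to-noise across three replicate slides.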 As to conditions: ConA-A647 binding fluorescence, higher = more signal.
Sequence of Concanavalin-A (Canavalia ensiformis) (P02866 whole entry, looked up): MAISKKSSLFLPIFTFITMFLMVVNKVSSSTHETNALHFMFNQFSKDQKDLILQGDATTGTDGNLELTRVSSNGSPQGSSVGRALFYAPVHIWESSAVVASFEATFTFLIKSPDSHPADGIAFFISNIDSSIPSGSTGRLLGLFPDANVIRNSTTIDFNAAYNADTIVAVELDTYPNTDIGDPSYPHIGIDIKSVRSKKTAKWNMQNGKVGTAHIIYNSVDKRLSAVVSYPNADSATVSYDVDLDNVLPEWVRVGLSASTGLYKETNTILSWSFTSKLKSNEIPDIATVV
As for `COCC(=C=CC[C@@H](O)c1ccccc1OCCO)C[C@@H](O)c1cc(Cl)cc(Cl)c1O`, the composite z-score came to 1.08.

The compound `COc1ccc(C(=O)Nc2ccc(CN3C(=O)[C@@]4(O[C@@H](CCO)[C@H]([Si](C)(C)c5ccc(OC)cc5)[C@H]4C)c4ccccc43)cc2)cc1` registered a composite z-score of 1.14.

With `O=C1O[C@H](c2ccccc2)[C@H](c2ccccc2)N2[C@H]1[C@@H](C(=O)O)[C@]1(C(=O)Nc3ccc(C#CCCO)cc31)[C@H]2c1ccc(O)cc1`, the composite z-score is -0.161.

`C=CC[C@@]1(C(N)=O)N=C(c2ccc(OCCCO)cc2)O[C@@H]1c1ccccc1CN=[N+]=[N-]` registered a composite z-score of 1.

Turning to `COCCOC(=O)N1C(=O)[C@@]2(c3cc(C#CC4=CCCCC4)ccc31)[C@H](C(=O)N1CCc3cc(OC)c(OC)cc3C1)[C@H]1C(=O)O[C@H](c3ccccc3)[C@H](c3ccccc3)N1[C@@H]2c1ccc(OCCO)cc1`, the composite z-score was found to be 1.14.

`COc1ccc(C(O)C2C=CC3C(=O)N(c4ccccc4)C(=O)C3N2Nc2ccccc2F)cc1OCc1ccccc1` (stereo not given) displayed a composite z-score of 1.13.

As to `C=C(COC)/C(=C/C[C@@H](OC(C)=O)c1ccc(CO)o1)c1cnc2ccccc2c1`, the composite z-score was determined as 1.2.

`O=C1C[C@]2(c3ccc([N+](=O)[O-])cc3)C(=O)N(CCN3CCOCC3)c3cc(CO)ccc3[C@H]2N1C1CCCCC1` displayed a composite z-score of -0.172.

The compound `COC(=O)C=C(CC(O)c1cccc(Cl)c1)OC` (stereo not given) came in with a composite z-score of -0.115.

`COc1cc2c(cc1OC)CN(C(=O)[C@@H]1[C@H]3C(=O)O[C@H](c4ccccc4)[C@H](c4ccccc4)N3[C@H](c3ccc(O)cc3)[C@@]13C(=O)Nc1ccc(C#CC4(O)CCCCCC4)cc13)CC2` yielded a composite z-score of 1.16.
